The supplement of paper PMC3334620
The full ranking holds about 33,000 sequences; the median of “E-score (-0.5 to 0.5)” is about -0.013, and the highest 2% start at about 0.3. Only a selection was taken, and the highest values are over-represented in it overall.

These sequences were tested against T1, Msn1 (UniProt P22148) (assay: PBM E-score (8-mer binding enrichment) (E-score (-0.5 to 0.5)); higher = stronger / more preferred TF binding). Conditions: protein concentration: 200 nM; construct: GST-full length.
T1 sequence: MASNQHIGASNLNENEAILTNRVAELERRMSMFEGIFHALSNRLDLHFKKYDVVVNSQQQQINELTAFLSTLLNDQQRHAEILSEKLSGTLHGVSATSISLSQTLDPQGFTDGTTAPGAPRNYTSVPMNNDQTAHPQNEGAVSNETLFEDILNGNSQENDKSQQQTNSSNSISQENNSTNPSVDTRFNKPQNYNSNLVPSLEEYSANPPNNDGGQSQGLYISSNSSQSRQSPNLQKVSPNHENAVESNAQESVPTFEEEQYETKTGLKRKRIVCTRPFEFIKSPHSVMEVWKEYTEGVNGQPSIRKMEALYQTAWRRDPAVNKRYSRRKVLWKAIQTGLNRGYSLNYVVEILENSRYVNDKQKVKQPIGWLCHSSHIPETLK
Method: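 Universal 'all 10-mer' protein binding microarrays (Agilent AMADID 015681) probed with GST-tagged S. cerevisiae TFs (full-length or DBD) made by in vitro transcription/translation (PURExpress), about 100-200 nM. Bound TF was detected with fluorescent anti-GST. Each ungapped 8-mer (which stands for itself and its reverse complement) is scored by the PBM enrichment score (E-score), a modified Wilcoxon-Mann-Whitney statistic from -0.5 to +0.5, computed with the Universal PBM Analysis Suite. Scale: above 0.35 generally sequence-specific binding.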
With AACGGATA the “PBM E-score” value was 0.18. With GAAATTAA the “PBM E-score” value was 0.34. With AATTGTAC the “PBM E-score” value was 0.365. ATCAGGAG was tested, and the “PBM E-score” value was -0.0236. CAAGGGCG was tested, and the “PBM E-score” value was -0.191. For GCATAAAA, the “PBM E-score” value was 0.128. In the case of CTGTCTGA, the “PBM E-score” value is reported as 0.0827. With CGTGACAA the “PBM E-score” value was 0.309. For GAGACAAC, the “PBM E-score” value was 0.203. For GATATGTA, the “PBM E-score” value was 0.12. In the case of TGACAAAA, the “PBM E-score” value is reported as 0.402. In the case of AGGACAGA, the “PBM E-score” value is reported as 0.437. With GTTGTCCA the “PBM E-score” value was 0.381. In the case of ACAAATTG, the “PBM E-score” value is reported as 0.301. For GACAAGTC, the “PBM E-score” value was 0.419. With ATTGGACG the “PBM E-score” value was 0.211. In the case of ATGAGTGA, the “PBM E-score” value is reported as 0.12. ACAAATCG was tested, and the “PBM E-score” value was 0.276. GGAGGAGA was tested, and the “PBM E-score” value was -0.179. For ACCTCGAG, the “PBM E-score” value was -0.0305. In the case of ACTGAGCT, the “PBM E-score” value is reported as -0.0939. With AAGGACAA the “PBM E-score” value was 0.485. With ACGGGACC the “PBM E-score” value was -0.247. For ACTTCGCT, the “PBM E-score” value was -0.0222. In the case of ATACAAAC, the “PBM E-score” value is reported as 0.125. For GGACATTA, the “PBM E-score” value was 0.489. With ACAGTGCG the “PBM E-score” value was -0.181. CATGACAA was tested, and the “PBM E-score” value was 0.383. With CGACACGA the “PBM E-score” value was 0.274. AACTAGAA was tested, and the “PBM E-score” value was 0.062. GACATTCC was tested, and the “PBM E-score” value was 0.456. For AATGGTCG, the “PBM E-score” value was -0.0526. CGACATTC was tested, and the “PBM E-score” value was 0.332. CTACATTC was tested, and the “PBM E-score” value was -0.121. For ACATTTGG, the “PBM E-score” value was 0.177. TAAGTTAA was tested, and the “PBM E-score” value was -0.0568. CGAAAGCG was tested, and the “PBM E-score” value was 0.0854. With TCACAAAA the “PBM E-score” value was 0.119. CCTCCTGA was tested, and the “PBM E-score” value was -0.153. For CCCCAGCC, the “PBM E-score” value was -0.271. For ACCACAGA, the “PBM E-score” value was 0.0742. For ATAGCGGG, the “PBM E-score” value was -0.192. For CACAATGG, the “PBM E-score” value was 0.0832. For AACCGACC, the “PBM E-score” value was -0.0206. In the case of AAGACAGG, the “PBM E-score” value is reported as 0.0873. With AATATTGG the “PBM E-score” value was -0.0454. CGTCCACA was tested, and the “PBM E-score” value was 0.188. ATATCCGG was tested, and the “PBM E-score” value was 0.11. With AATGTCCG the “PBM E-score” value was 0.481. CCTTTGGC was tested, and the “PBM E-score” value was -0.132. In the case of AGACTTGC, the “PBM E-score” value is reported as -0.136. AAAGCACG was tested, and the “PBM E-score” value was 0.0204. With CACGCTAG the “PBM E-score” value was -0.0343. In the case of CGACATGC, the “PBM E-score” value is reported as 0.218. For CTCCAGTA, the “PBM E-score” value was 0.057. With ACAGACAG the “PBM E-score” value was 0.222. In the case of CCAGCAAA, the “PBM E-score” value is reported as 0.06. In the case of AGATGTGA, the “PBM E-score” value is reported as -0.0694. In the case of ATGTCCCA, the “PBM E-score” value is reported as 0.485. ACATGTTG was tested, and the “PBM E-score” value was 0.235. With AGTGTCTG the “PBM E-score” value was 0.154. With AAATATAT the “PBM E-score” value was 0.306. With GCGACATA the “PBM E-score” value was 0.299. With AAGCATTA the “PBM E-score” value was -0.0789. With GCACATAA the “PBM E-score” value was -0.0366. TACAAACA was tested, and the “PBM E-score” value was 0.301. AGTCTGTC was tested, and the “PBM E-score” value was 0.0754. For ATGTCAAA, the “PBM E-score” value was 0.323. For CTGACAAG, the “PBM E-score” value was 0.161. For TGAATGAA, the “PBM E-score” value was 0.0496. With AGAGACAG the “PBM E-score” value was 0.0165. GGTGTCTA was tested, and the “PBM E-score” value was 0.0447. For GTCGGACA, the “PBM E-score” value was 0.427. ATGGGATG was tested, and the “PBM E-score” value was -0.177. For AGGATGTC, the “PBM E-score” value was 0.398. For ACTGTCTC, the “PBM E-score” value was -0.00421. AGCGTGTC was tested, and the “PBM E-score” value was 0.0384. With AAAAAGAA the “PBM E-score” value was 0.036. CGTGGGAA was tested, and the “PBM E-score” value was -0.0248. ATAGGTTG was tested, and the “PBM E-score” value was -0.0907. For CGAATAAC, the “PBM E-score” value was 0.0021. For CGCTTGTC, the “PBM E-score” value was 0.345. ATGTCACG was tested, and the “PBM E-score” value was 0.31. In the case of GCAAACCC, the “PBM E-score” value is reported as -0.225. AGATCCTC was tested, and the “PBM E-score” value was -0.125. In the case of CACTACCG, the “PBM E-score” value is reported as -0.181. In the case of GAAATGTC, the “PBM E-score” value is reported as 0.487. In the case of GGGGACAA, the “PBM E-score” value is reported as 0.456. For AGCATGTC, the “PBM E-score” value was 0.318. For GGGACCAC, the “PBM E-score” value was -0.255. For CTAAGACA, the “PBM E-score” value was 0.302. In the case of AGTGCTCA, the “PBM E-score” value is reported as -0.229. ATCGTGCG was tested, and the “PBM E-score” value was 0.306. For ACTAGGAG, the “PBM E-score” value was -0.201. With ATGTCGTG the “PBM E-score” value was 0.337. With GGGCCTAA the “PBM E-score” value was -0.0118. With AAATTAAA the “PBM E-score” value was 0.355. For CCCGTCGC, the “PBM E-score” value was -0.27. In the case of CCAAATTC, the “PBM E-score” value is reported as 0.0869. In the case of AACAAAAC, the “PBM E-score” value is reported as 0.199. ACATGTTA was tested, and the “PBM E-score” value was 0.199. For AGTCAGAA, the “PBM E-score” value was -0.0729. For GCGGGATA, the “PBM E-score” value was 0.0848. With AGAGTTAT the “PBM E-score” value was -0.0142. With ATTTAGAG the “PBM E-score” value was 0.0544. CCCTATAC was tested, and the “PBM E-score” value was -0.129. ACTGCGGG was tested, and the “PBM E-score” value was -0.124. For GCGGGTGA, the “PBM E-score” value was -0.0547. With AGAGGACT the “PBM E-score” value was -0.21. With TATAATCA the “PBM E-score” value was 0.169. ATGACAGA was tested, and the “PBM E-score” value was 0.137. ACAAATCT was tested, and the “PBM E-score” value was 0.308. With ATTGCTGC the “PBM E-score” value was -0.0878. For AGTTCGCC, the “PBM E-score” value was 0.00171. For CCCTTCAA, the “PBM E-score” value was -0.185. For AAACTCTC, the “PBM E-score” value was -0.0224. ACCCGAAG was tested, and the “PBM E-score” value was -0.0262. GAGACATC was tested, and the “PBM E-score” value was 0.265. ATTAGCTA was tested, and the “PBM E-score” value was -0.086. In the case of GAGGGTAA, the “PBM E-score” value is reported as -0.114. With AGAATGTG the “PBM E-score” value was -0.172. For AATGGTTG, the “PBM E-score” value was -0.0125. ATCCAGGA was tested, and the “PBM E-score” value was -0.015. With AAGATGTC the “PBM E-score” value was 0.252. ATGGTGGG was tested, and the “PBM E-score” value was -0.316. AGCGTAGG was tested, and the “PBM E-score” value was -0.267. ACGGACCC was tested, and the “PBM E-score” value was -0.221. In the case of ATCCTTAA, the “PBM E-score” value is reported as -0.126. With TGACACAA the “PBM E-score” value was 0.183. For AAATGACA, the “PBM E-score” value was 0.278. For CTCTATGC, the “PBM E-score” value was -0.0926. With AGCCTCAC the “PBM E-score” value was -0.223. For CAACCATG, the “PBM E-score” value was 0.0589. AAGTCCCG was tested, and the “PBM E-score” value was 0.283. With CTGACATC the “PBM E-score” value was 0.143. For AAAATTAA, the “PBM E-score” value was 0.187. AATCGATG was tested, and the “PBM E-score” value was 0.144. CGACATAC was tested, and the “PBM E-score” value was 0.281. For CAGATGTC, the “PBM E-score” value was 0.347. For CTCCTTAA, the “PBM E-score” value was -0.0988. AATACATG was tested, and the “PBM E-score” value was 0.0057. For AAAGACAA, the “PBM E-score” value was 0.418. In the case of GGTCAAAC, the “PBM E-score” value is reported as 0.114. GATCCGGA was tested, and the “PBM E-score” value was 0.0679. GACGGACC was tested, and the “PBM E-score” value was -0.0404. For CGTTGGAA, the “PBM E-score” value was -0.0918. For TCAGGAGA, the “PBM E-score” value was -0.0143. In the case of CATGGTCA, the “PBM E-score” value is reported as 0.117. In the case of AACATAGC, the “PBM E-score” value is reported as 0.13. For GTTAAGAA, the “PBM E-score” value was -0.0961. In the case of GACAAATA, the “PBM E-score” value is reported as 0.483. In the case of TCGACACA, the “PBM E-score” value is reported as 0.133. In the case of GAGGACAC, the “PBM E-score” value is reported as 0.398. With AGACTTTA the “PBM E-score” value was 0.0848. For CTATTGTC, the “PBM E-score” value was 0.288. In the case of ACATAAAA, the “PBM E-score” value is reported as 0.178. For ACGGACAT, the “PBM E-score” value was 0.473. With CGATTAAA the “PBM E-score” value was 0.0941. With CGTCCTGA the “PBM E-score” value was 0.102. For CAGGACAA, the “PBM E-score” value was 0.481. With AAGCTCCA the “PBM E-score” value was -0.219. In the case of CTGTACAG, the “PBM E-score” value is reported as 0.0843. CTCGAACC was tested, and the “PBM E-score” value was -0.0331. With GACATCCC the “PBM E-score” value was 0.374. In the case of CCAGCATC, the “PBM E-score” value is reported as -0.148. With CCCGACAA the “PBM E-score” value was 0.329. CTAACTTA was tested, and the “PBM E-score” value was 0.227. For TATATAAA, the “PBM E-score” value was 0.253. With ACACATCC the “PBM E-score” value was 0.0829. With CAGACATC the “PBM E-score” value was 0.246. With AATTGTCT the “PBM E-score” value was 0.406. In the case of CGCTAGGA, the “PBM E-score” value is reported as -0.0538. For CCGGCTAG, the “PBM E-score” value was -0.141.
